# Values joined by “and” are separate entries in the source; they are usually repeats but may differ in a detail not shown here. Identical values can stand only once. Results filed as inconclusive are left out. Where a call stands in place of a potency, no number is given. Active and inactive are the calls of the source. Unless noted, calls come from the whole dose curve.
# Tests used:
# [1] = target: Estrogen receptor (Homo sapiens) (UniProt P03372); experiment: qHTS assay for small molecule antagonists of estrogen receptor alpha signaling (AID 588513; active = well fitted curve in the direction sought with a large enough effect in the signal ratio, with a control signal flat, not every such curve was filed as active; the % refers to the signal ratio)
# Summary of the method: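 Antagonist-mode qHTS in ER-alpha-UAS-bla HEK 293 cells: compound titration, 0.5nM estradiol for 18 h, CCF4 fluorescence, Hill-derived IC50.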
# [2] = target: Estrogen receptor (Homo sapiens) (UniProt P03372); experiment: qHTS assay for small molecule agonists of estrogen receptor alpha signaling (AID 588514); note: nearly all actives have a fitted effect of over 70% in size
# Summary of the method: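 Fluorescence from CCF4 cleavage reports ER-alpha-driven beta-lactamase expression in HEK 293 cells treated 18 hrs at 37 C. Data normalized to 17-beta-estradiol (20 nM) and DMSO, fitted to Hill equation.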
# [3] = qHTS assay for small molecule antagonists of peroxisome proliferator-activated receptor delta signaling (AID 588535; active = well fitted inhibition curve with a large enough effect in the signal ratio, with a control signal flat, not every such curve was filed as active; the % refers to the signal ratio;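 for max response: cells co-treated with a PPAR-delta agonist as stimulator during compound exposure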); conditions: HEK293T PPARd-UAS-bla, beta-lactamase FRET ratio, 18 h; 460 nm channel
# Summary of the method: (§1)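 Beta-lactamase reporter read-out (405 nm excitation, 460/530 nm emission) after CCF4 loading for 2 hrs at RT. HEK293T PPAR-delta-UAS-bla cells, 2% charcoal/dextran FBS, compounds for 18 hrs at 37 C. Hill fit gave IC50 and efficacy.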
# [4] = target: Peroxisome proliferator-activated receptor delta (Homo sapiens) (UniProt Q03181); experiment: as above
# Summary of the method: as §1
# [5] = target: Vitamin D3 receptor (Homo sapiens) (UniProt P11473); experiment: qHTS assay for small molecule antagonists of vitamin D receptor signaling (AID 588541);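 note: receptor activated by calcitriol during compound treatment; series mostly up to about 77 µM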
# Summary of the method: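 VDR-UAS-bla HEK293T cells in 2% charcoal-stripped FBS were stimulated with 1-alpha,25-dihydroxyvitamin D3 (3 nM final) plus compound for 16 h at 37 C. The beta-lactamase CCF4 readout was normalized to 50 nM agonist and DMSO, and Hill fits gave IC50.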
# [6] = target: Vitamin D3 receptor (Homo sapiens) (UniProt P11473); experiment: qHTS assay for small molecule agonists of vitamin D receptor signaling (AID 588543)
# Summary of the method: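 Measured: β-lactamase reporter activity (CCF4, 405 nm excitation, 460/530 nm emission) in HEK293T VDR-UAS-bla cells after 16 h compound exposure at 37 °C. Normalization against 50 nM 1α,25-dihydroxyvitamin D3 and DMSO; Hill-fit EC50.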
# [7] = qHTS assay for small molecule agonists of retinoid X receptor alpha signaling (AID 588544); conditions: HEK293T RXRa-UAS-bla, beta-lactamase reporter, 18 h; 530 nm emission
# [8] = target: Retinoic acid receptor RXR-alpha (Homo sapiens) (UniProt P19793); experiment: as above
# [9] = target: Ubiquitin carboxyl-terminal hydrolase 1 (Homo sapiens) (UniProt O94782); experiment: Inhibitors of USP1/UAF1: Pilot qHTS (AID 504865; active = well fitted curve in the direction sought with a large enough effect; an effect the other way counts as inactive or inconclusive;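 note: rhodamine fluorescence freed from ubiquitin-rhodamine substrate followed over time; top concentration of the series differs between compounds; nearly all actives have a fitted effect of over 35% in size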)
# Summary of the method: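 Enzyme-free wells gave the negative control, while test wells held 1nM USP1/UAF1 preincubated with compound for 15 min at room temperature. Ub-Rho at 150nM final started the reaction, and fluorescence at 480/540 nm was recorded kinetically.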
# [10] = target: Bile acid receptor (Homo sapiens) (UniProt Q96RI1); experiment: qHTS assay for small molecule antagonists of farnesoid X receptor signaling (AID 588526)
# Summary of the method: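 Antagonist mode: titrated compounds tested against chenodeoxycholic acid stimulation (normalized to 50 uM CDCA and DMSO) in GeneBLAzer HEK293T cells for 16 h. Beta-lactamase read by CCF4 fluorescence; IC50 from Hill fits.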
# [11] = target: Glucocorticoid receptor (Homo sapiens) (UniProt P04150); experiment: qHTS assay for small molecule agonists of glucocorticoid receptor signaling (AID 588532; active = well fitted curve in the direction sought with a large enough effect in the signal ratio, with a control signal flat; the % refers to the signal ratio); conditions: HeLa MMTV-bla, beta-lactamase ratio, agonist, 18 h; stronger effect = higher value; percent of dexamethasone control, DMSO zero
# Summary of the method: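 MMTV-bla HeLa beta-lactamase reporter cells in 1% charcoal/dextran FBS medium, compounds up to 92 uM for 18 h at 37 C, CCF4 readout; normalized to 0.1 uM dexamethasone (100%), EC50 and efficacy from Hill fits.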
# [12] = target: Glucocorticoid receptor (Homo sapiens) (UniProt P04150); experiment: qHTS assay for small molecule antagonists of glucocorticoid receptor signaling (AID 588533; active = well fitted inhibition curve with a large enough effect in the signal ratio, with a control signal flat, not every such curve was filed as active; the % refers to the signal ratio)
# Summary of the method: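 Antagonist-mode qHTS: compound titrations added to GRE-bla HeLa cells, then dexamethasone 2 nM final; 18 h, 37 C. CCF4 FRET fluorescence normalized to dexamethasone and DMSO; IC50 from Hill fit.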
# [13] = target: Peroxisome proliferator-activated receptor gamma (Homo sapiens) (UniProt P37231); experiment: qHTS assay for small molecule agonists of peroxisome proliferator-activated receptor gamma signaling (AID 588536; active = well fitted curve in the direction sought with a large enough effect in the signal ratio, with a control signal flat, not every such curve was filed as active; the % refers to the signal ratio)
# Summary of the method: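 Compound treatment: 16 h, 37 C, HEK293 GeneBLAzer cells. Detection: CCF4, 2 h RT. Values: Hill-fit EC50, efficacy as % of 2 uM rosiglitazone.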
# [14] = qHTS for Inhibitors of ATXN expression: Validation of Cytotoxic Assay (AID 588349; active = well fitted curve in the direction sought with a large enough effect; an effect the other way counts as inactive or inconclusive)
# Summary of the method: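 Toxicity of test compounds toward HEK293 cells is scored from cellular ATP content measured by CellTiter Glo. Cells receive titrated doses and incubate 72 hr at 37 degrees C beforehand.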
# [15] = target: DNA dC->dU-editing enzyme APOBEC-3G (Homo sapiens) (UniProt Q9HC16); experiment: qHTS for inhibitors of Vif-A3G interactions: Validation (AID 588379; active = well fitted curve in the direction sought with a large enough effect; an effect the other way counts as inactive or inconclusive)
# Summary of the method: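 Yellow fluorescence (Ex 488, Em 500-530) of Vif-coexpressing HeLa A3G-eYFP cells, scanned by Acumen cytometer, reports blocked A3G degradation. Cells plated at 700/well overnight at 37 deg C before compound addition, then a further overnight compound incubation at 37 deg C.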
# [16] = target: Androgen receptor (Homo sapiens) (UniProt P10275); experiment: qHTS assay for small molecule agonists of androgen receptor signaling (AID 588515; active = well fitted curve in the direction sought with a large enough effect in the signal ratio, with a control signal flat; the % refers to the signal ratio); conditions: AR-UAS-bla HEK293, beta-lactamase ratio, agonist 16 h; stronger effect = higher value
# Summary of the method: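 Stimulation of an AR-responsive β-lactamase reporter in GripTite HEK293 cells was measured after 16 h compound exposure at 37 °C, via CCF4 fluorescence after 2 h RT. EC50 from Hill fits, normalized to R1881 at 30 nM.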
# [17] = target: Androgen receptor (Homo sapiens) (UniProt P10275); experiment: qHTS assay for small molecule antagonists of androgen receptor signaling (AID 588516; active = well fitted curve in the direction sought with a large enough effect in the signal ratio, with a control signal flat, not every such curve was filed as active; the % refers to the signal ratio)
# Summary of the method: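 Compounds tested in titration against 10 nM R1881 in AR-responsive bla reporter HEK 293 cells; CCF4 fluorescence (460/530 nm) after 16 h exposure gave IC50 and efficacy.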
# Sequence of Androgen receptor (Homo sapiens) (P10275 whole entry, looked up): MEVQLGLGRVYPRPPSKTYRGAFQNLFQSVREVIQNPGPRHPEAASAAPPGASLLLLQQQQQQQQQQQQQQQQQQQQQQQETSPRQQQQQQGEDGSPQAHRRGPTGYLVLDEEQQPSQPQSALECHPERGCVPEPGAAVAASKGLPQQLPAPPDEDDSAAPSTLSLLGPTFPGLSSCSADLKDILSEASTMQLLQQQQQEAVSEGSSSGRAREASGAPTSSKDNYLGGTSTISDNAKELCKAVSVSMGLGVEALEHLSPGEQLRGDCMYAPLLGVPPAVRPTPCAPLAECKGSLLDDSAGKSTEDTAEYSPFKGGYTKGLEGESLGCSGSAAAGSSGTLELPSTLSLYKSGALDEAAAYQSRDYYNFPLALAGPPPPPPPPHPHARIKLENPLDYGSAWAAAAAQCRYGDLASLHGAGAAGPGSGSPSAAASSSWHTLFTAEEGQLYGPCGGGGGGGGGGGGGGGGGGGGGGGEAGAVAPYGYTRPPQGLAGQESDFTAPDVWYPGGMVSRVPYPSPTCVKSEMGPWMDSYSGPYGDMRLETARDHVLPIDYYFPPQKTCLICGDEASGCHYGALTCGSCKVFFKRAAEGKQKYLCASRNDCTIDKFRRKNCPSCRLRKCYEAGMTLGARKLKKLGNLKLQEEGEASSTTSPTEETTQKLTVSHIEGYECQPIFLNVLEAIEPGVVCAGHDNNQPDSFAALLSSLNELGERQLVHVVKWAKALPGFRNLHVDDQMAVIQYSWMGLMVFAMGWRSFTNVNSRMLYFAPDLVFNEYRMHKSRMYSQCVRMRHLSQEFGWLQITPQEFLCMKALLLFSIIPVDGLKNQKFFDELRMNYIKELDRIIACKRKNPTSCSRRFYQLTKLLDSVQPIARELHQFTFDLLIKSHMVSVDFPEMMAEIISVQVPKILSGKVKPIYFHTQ
# Sequence of Ubiquitin carboxyl-terminal hydrolase 1 (Homo sapiens) (O94782 whole entry, looked up): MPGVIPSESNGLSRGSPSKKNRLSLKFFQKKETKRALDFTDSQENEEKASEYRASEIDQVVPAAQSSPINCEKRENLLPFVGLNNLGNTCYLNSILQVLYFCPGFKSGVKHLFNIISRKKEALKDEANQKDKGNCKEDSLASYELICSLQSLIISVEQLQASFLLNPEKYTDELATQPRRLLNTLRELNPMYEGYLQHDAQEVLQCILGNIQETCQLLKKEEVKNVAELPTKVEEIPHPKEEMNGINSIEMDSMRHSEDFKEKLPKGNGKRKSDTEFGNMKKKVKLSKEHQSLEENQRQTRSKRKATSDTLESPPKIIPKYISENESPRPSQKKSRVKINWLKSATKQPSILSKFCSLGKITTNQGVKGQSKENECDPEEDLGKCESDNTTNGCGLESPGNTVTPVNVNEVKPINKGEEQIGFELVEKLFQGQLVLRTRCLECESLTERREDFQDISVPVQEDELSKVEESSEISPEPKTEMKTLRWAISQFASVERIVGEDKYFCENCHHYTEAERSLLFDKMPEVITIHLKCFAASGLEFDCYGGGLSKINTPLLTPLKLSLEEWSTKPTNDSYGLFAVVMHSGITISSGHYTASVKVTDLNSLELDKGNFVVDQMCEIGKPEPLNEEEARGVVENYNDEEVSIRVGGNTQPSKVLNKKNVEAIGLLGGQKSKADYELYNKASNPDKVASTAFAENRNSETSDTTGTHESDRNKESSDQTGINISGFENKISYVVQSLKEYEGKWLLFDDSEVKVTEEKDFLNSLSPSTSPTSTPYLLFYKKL
# Sequence of Peroxisome proliferator-activated receptor delta (Homo sapiens) (Q03181 whole entry, looked up): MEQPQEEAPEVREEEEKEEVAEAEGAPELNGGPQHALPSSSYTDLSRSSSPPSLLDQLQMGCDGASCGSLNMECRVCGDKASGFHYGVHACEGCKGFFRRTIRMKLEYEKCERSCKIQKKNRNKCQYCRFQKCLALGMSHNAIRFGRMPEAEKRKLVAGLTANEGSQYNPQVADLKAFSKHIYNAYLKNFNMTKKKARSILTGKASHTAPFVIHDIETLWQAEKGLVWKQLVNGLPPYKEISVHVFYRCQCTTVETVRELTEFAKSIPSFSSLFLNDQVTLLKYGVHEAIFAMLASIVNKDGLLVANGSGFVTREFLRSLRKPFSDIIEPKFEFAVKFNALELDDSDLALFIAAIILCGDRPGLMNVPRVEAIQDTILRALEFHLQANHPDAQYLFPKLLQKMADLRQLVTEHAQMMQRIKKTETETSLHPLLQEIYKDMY
# Sequence of Retinoic acid receptor RXR-alpha (Homo sapiens) (P19793 whole entry, looked up): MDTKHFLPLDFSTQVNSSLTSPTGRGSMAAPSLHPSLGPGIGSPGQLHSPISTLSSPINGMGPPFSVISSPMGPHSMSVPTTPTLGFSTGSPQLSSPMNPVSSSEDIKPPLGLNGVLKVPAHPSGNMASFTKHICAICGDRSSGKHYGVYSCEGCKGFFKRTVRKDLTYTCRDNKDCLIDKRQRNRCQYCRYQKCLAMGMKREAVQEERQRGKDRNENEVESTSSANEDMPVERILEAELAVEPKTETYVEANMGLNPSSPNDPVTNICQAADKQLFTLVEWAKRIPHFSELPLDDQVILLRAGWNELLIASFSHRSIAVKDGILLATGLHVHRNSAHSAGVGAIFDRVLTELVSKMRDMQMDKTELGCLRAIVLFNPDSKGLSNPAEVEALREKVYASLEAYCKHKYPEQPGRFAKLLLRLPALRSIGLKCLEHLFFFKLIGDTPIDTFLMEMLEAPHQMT
# Sequence of Estrogen receptor (Homo sapiens) (P03372 whole entry, looked up): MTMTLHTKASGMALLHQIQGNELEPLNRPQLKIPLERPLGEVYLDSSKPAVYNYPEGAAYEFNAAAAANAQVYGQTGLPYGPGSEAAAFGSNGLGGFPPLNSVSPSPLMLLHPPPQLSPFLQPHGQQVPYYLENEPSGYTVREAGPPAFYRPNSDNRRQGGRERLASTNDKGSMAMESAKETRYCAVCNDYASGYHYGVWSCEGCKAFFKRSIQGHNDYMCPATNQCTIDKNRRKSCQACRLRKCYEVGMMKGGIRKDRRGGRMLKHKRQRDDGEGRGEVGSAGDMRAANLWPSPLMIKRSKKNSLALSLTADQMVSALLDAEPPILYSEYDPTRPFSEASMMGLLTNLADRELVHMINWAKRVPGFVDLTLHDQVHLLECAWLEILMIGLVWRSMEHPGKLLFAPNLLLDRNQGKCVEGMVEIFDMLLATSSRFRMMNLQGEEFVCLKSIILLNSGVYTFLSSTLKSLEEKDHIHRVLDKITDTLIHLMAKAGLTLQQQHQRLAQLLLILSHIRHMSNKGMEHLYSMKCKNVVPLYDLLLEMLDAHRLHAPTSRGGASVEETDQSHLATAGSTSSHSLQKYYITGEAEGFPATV
# Sequence of Vitamin D3 receptor (Homo sapiens) (P11473 whole entry, looked up): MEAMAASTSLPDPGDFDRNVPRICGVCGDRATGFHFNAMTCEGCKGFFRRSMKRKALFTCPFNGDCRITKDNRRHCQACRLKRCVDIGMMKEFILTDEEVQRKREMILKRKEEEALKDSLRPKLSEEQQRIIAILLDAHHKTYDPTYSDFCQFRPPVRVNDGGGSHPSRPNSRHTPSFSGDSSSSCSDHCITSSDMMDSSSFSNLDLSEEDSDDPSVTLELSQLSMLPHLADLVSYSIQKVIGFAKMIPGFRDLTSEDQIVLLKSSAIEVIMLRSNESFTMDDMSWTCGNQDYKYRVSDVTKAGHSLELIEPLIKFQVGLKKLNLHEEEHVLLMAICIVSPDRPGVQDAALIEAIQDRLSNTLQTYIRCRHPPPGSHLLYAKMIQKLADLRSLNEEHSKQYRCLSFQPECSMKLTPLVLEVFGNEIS
# Sequence of Peroxisome proliferator-activated receptor gamma (Homo sapiens) (P37231 whole entry, looked up): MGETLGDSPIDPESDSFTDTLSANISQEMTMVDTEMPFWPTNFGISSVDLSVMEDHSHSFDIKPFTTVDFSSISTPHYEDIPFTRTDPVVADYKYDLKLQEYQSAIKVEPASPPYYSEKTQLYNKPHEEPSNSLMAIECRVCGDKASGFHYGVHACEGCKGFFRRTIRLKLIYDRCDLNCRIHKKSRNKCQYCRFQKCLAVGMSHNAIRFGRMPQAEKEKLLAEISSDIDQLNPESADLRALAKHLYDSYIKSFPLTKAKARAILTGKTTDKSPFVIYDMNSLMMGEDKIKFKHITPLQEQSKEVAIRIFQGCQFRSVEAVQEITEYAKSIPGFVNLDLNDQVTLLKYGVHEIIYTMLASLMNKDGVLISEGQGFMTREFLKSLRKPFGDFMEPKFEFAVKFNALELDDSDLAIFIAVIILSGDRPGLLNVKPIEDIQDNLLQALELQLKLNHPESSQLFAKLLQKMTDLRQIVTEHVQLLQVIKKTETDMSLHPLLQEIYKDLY
# Sequence of Glucocorticoid receptor (Homo sapiens) (P04150 whole entry, looked up): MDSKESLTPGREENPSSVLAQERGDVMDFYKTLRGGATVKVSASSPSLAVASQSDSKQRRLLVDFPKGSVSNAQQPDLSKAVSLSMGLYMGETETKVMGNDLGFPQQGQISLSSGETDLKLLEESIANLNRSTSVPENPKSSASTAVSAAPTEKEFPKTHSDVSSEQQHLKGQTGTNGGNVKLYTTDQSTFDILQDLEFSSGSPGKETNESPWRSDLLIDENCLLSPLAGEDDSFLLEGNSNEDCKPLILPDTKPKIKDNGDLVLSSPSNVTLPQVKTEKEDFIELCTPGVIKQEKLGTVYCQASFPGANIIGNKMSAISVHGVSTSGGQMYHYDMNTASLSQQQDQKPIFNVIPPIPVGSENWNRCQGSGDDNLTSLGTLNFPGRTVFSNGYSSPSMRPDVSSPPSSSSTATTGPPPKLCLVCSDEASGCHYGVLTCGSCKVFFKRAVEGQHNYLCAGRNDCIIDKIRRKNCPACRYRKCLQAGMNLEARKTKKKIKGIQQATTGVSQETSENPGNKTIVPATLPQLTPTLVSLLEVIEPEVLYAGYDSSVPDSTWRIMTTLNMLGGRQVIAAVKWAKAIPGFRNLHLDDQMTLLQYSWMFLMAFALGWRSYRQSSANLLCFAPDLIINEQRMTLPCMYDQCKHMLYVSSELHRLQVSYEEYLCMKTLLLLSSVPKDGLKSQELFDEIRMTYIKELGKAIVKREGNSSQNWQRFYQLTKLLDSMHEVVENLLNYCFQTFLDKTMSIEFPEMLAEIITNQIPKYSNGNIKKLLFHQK
smiles,measurement,setting,value
[Cl][In]([Cl])[Cl],outcome,[1],inactive
same,outcome,[2],inactive
same,max response,[3],29.3%
same,outcome,[4],inactive
same,outcome,[5],inactive
same,outcome,[6],inactive
same,max response,[7],-5.94%
same,outcome,[8],inactive
CC(O)CN(CCN(CC(C)O)CC(C)O)CC(C)O (stereo unspecified),Potency,[9],inactive
same,outcome,[10],inactive
same,activation,[11],-7.72% (inactive)
same,outcome,[12],inactive
same,max response,[3],30%
same,outcome,[4],inactive
same,outcome,[13],inactive
same,outcome,[5],inactive
same,outcome,[6],inactive
CC12CCC(CC1)C(C)(C)O2,Potency,[9],inactive
same,outcome,[1],inactive
same,outcome,[2],inactive
same,outcome,[10],inactive
same,activation,[11],-0.499% (inactive)
same,outcome,[12],inactive
same,max response,[3],-10.6%
same,outcome,[4],inactive
same,outcome,[13],inactive
same,outcome,[5],inactive
same,outcome,[6],inactive
same,max response,[7],-11.5%
same,outcome,[8],inactive
NC(=O)c1ncn([C@@H]2O[C@H](CO)[C@@H](O)[C@H]2O)n1,Potency,[9],inactive
same,Potency,[14],inactive
same,activation,[11],1.78% (inactive)
same,outcome,[12],inactive
same,outcome,[5],inactive
same,outcome,[6],inactive
same,max response,[7],18.3%
same,outcome,[8],inactive
CC(=O)Oc1ccc(C2(c3ccc(OC(C)=O)cc3)C(=O)Nc3ccccc32)cc1,Potency,[9],inactive
c1ccc(CN(CC2=NCCN2)c2ccccc2)cc1,Potency,[9],inactive
same,outcome,[15],inactive
NCCNCCNCCNCCN,Potency,[9],inactive
same,activation,[16],15.1% (inactive) and -3.31% (inactive)
same,outcome,[17],inactive
same,activation,[11],-3.86% (inactive) and -5.35% (inactive)
same,outcome,[12],inactive
same,outcome,[5],inactive
same,outcome,[6],inactive
same,max response,[7],-10.7% and -8.96%
same,outcome,[8],inactive
O=c1cc(CO)occ1O,Potency,[9],inactive
same,outcome,[15],inactive
O=C1NS(=O)(=O)c2ccccc21,Potency,[9],inactive
same,max response,[3],2.93%
same,outcome,[4],inactive
same,outcome,[13],inactive
